# In PubChem BioAssay (NCATS):
# Inconclusive results are not listed. Entries that show only a call come without a potency. Calls of active or inactive are those of the source. Calls follow the shape of the full dose curve.
# Assay: Natriuretic polypeptide receptor (hNpr1) antagonism - Pilot counterscreen GloSensor control cell line (AID 1347045)
# Conditions: HEK293 cGMP GloSensor cells, SNP-stimulated luminescence, 20 min; series mostly up to 38.3 µM
# Procedure: F. Fan, B. F. Binkowski, B. L. Butler, P. F. Stecha, M. K. Lewis, K. V. Wood, Novel genetically encoded biosensors using firefly luciferase. ACS Chem Biol 3, 346-351 (2008).
# PROTOCOL TABLE (as described by Inglese J, Shamu CE and Guy RK. 2007)
# SEQUENCE No. (e.g., 1, 2, 3, etc.); […] (e.g., Cells, Incubation, Reagent, etc.); VALUE and DESCRIPTION.
# 1. Cells. Seed 1500 HEK293 cGMP-sensor cells per well in 4uL into Greiner 1536-well white/solid bottom high base, TC plates.
# 2. Incubation. Incubate plated cells at 37C in 5% CO2, 95% RH overnight.
# 3. Reagent. Add 1uL per well GloSensor reagent from Promega (2% final concentration) or CO2 independent media vehicle control to respective columns of Greiner 1536-well plates.
# 4. Incubation. Incubate plated cells at room temperature for 2 h, protect from light.
# 5. Compounds. Library compounds and DMSO vehicle control added at 23nL per well, transferred by Pin Tool.
# 6. Incubation. Incubate plated cells for 30 min. at room temperature, protect from light.
# 7. Detector. GloSensor baseline pre-read luminescence measured using CCD-based camera (Viewlux).
# 8. Compound. Add 1uL of sodium nitroprusside (SNP) to 50 uM final concentration to stimulate soluble guanylyl cyclase (GC) or CO2 independent media as vehicle control.
# 9. Incubation. Incubate treated cells at room temperature for 20 min., protect from light.
# 10. Detector. GloSensor post-SNP luminescence measured using CCD-based camera (Viewlux).
# NOTES (numbers refer to Sequence numbers above; values are from representative experiments)
# 1. HEK293 cells expressing GIP/pGS-40F were grown to 85-95% confluence (48-72 h) in T175 culture flasks (CO2 independent media supplemented with 10% FBS, 1% Pen/Strep antibiotics, and 1 ug/mL puromycin). Trypsinize and harvest cells from T175 culture flasks and filter through 40 um cell strainer. Cells counted with Invitrogen Countess (30,000,000 - 50,000,000 cells/flask).
# 2. Cells incubated for 24 h. at 37C in 95% RH incubator with metal lid having gas-exchange holes.
# 3. Prepare GloSensor Reagent (Promega): Reconstitute GloSensor luciferase substrate by adding 8.2mL Hepes buffer to 250mg substrate, mix well, protect from light and stored at -80C. Prepare a fresh 12% GloSensor solution in CO2 independent supplemented plating media (see above). Mix well and store at ambient temperature, protected from light. 1uL 12% GloSensor Luciferase Reagent added (2% final concentration) to respective columns of 9 x 1536-well Greiner plate with BioRaptr, 1uL CO2 independent plating media added to respective columns as vehicle control with BioRaptr.
# 4. Cells incubated for 2 h. at ambient temperature, protected from light with metal lid having gas-exchange holes.
# 5. 23nL of LOPAC128 library compounds (7 plates) or DMSO vehicle control transferred to 9 Greiner white/solid bottom high base, TC plates in 7 interplate 1:5 titrations (see Yasgar, A. et al. 2008) with Pintool. Two of the 9 plates are DMSO-only in compound field at beginning and end of compound library-treated plates.
# 6. Cells incubated for 30-50 min. at ambient temperature protected from light with metal lid having gas-exchange holes.
# 7. Read GloSensor + Antagonist/Compound baseline Luminescence on the ViewLux [Exposure, 30 s; Gain, High; Speed, Slow; Binning, 2X]
# 8. SNP solution prepared at 500 mM (in H2O) stock concentration. From this a working dilution was prepared at 300 uM in CO2 Independent media. 1uL of 300 uM SNP (50 uM final concentration) or CO2 Independent media vehicle control dispensed into respective columns of 9 x Greiner 1536-well white/solid bottom, tissue culture plates with BioRaptr.
# 9. Cells incubated for 20 min. at ambient temperature, protected from light with metal lid having gas-exchange holes.
# 10. Read final luminescence on the ViewLux. [Exposure, 30 s; Gain, High; Speed, Slow; Binning, 2X.]
# […]
# Potency is read from the fitted curve at half-maximal effect.
row,Compound,Potency
1,O=C(O)/C=C/C(O)c1ccc(Cl)cc1 (stereo not given),inactive
2,N=c1ccn2c(n1)O[C@H]1[C@H](O)[C@@H](CO)O[C@H]12,inactive
3,COc1cc2nc(N3CCN(C(=O)OCc4ccccc4)C(C(=O)NC(C)(C)C)C3)nc(N)c2cc1OC (stereo not given),inactive
4,C[N+](C)(C)CC(=O)[O-],inactive
5,CCN(CC)c1ncnc2c1ncn2[C@@H]1O[C@H](COP(=O)(O)OP(=O)(O)C(Br)(Br)P(=O)(O)O)[C@@H](O)[C@H]1O,inactive
6,Nc1nc(Cl)nc2c1ncn2[C@@H]1O[C@H](CO)[C@@H](O)[C@H]1O,inactive
7,O=C(O)[C@@H]1C[C@H](C(=O)O)N1,inactive
8,N#C/C(=C\c1ccc(O)c(O)c1)C(=O)NCCCc1ccccc1,inactive
9,NC(=O)C1=CN(C2OC(COP(=O)(O)OP(=O)(O)OC[C@H]3O[C@@H](n4cnc5c(N)ncnc54)[C@H](OP(=O)(O)O)[C@@H]3O)C(O)C2O)C=CC1 (stereo not given in full),inactive
10,O=C1O/C(=C/Br)CCC1c1cccc2ccccc12 (stereo not given),16.5 µM (active)
11,CC(C)ON([C@@H](C(=O)NO)C(C)C)S(=O)(=O)c1ccc(-c2ccccc2)cc1,inactive
12,CCCCCCCCCCCCCCCC(=O)NCC(COP(=O)([O-])OCC[N+](C)(C)C)OCC (stereo not given),inactive
13,Oc1cc(O)cc(/C=C/c2ccc(O)c(O)c2)c1,11.7 µM (active)
14,CC(N)C(=O)OC(C)(C)Cc1ccc(Cl)cc1 (stereo not given),inactive
15,Nc1ncnc2c1ncn2[C@@H]1O[C@H](COP(=O)(O)CP(=O)(O)OP(=O)(O)O)[C@@H](O)[C@H]1O,inactive
16,CCOC(=O)N1CCN(/[N+]([O-])=N/Oc2ccc([N+](=O)[O-])cc2[N+](=O)[O-])CC1,5.21 µM (active)
17,CN1[C@@H](CC(=O)c2ccccc2)CCC[C@H]1C[C@H](O)c1ccccc1,inactive
18,CN(C)c1nc2c(Br)c(Br)c(Br)c(Br)c2[nH]1,inactive
19,C=CC(C)=C[C@@]1(C)SC(=O)C(C)=C1O,inactive
20,COc1cc(C(O)CO)ccc1OS(=O)(=O)O (stereo not given),inactive

row,Compound,Potency
1,C=CC(N)CCC(=O)O (stereo not given),inactive
2,OC[C@H]1O[C@@H](n2cnc3c(NC4CCCC4)ncnc32)[C@H](O)[C@@H]1O,inactive
3,O=C(O)CC1CC(c2ccccc2)=NO1 (stereo not given),inactive
4,CC(C)CC(NP(=O)(O)O[C@@H]1O[C@@H](C)[C@H](O)[C@@H](O)[C@H]1O)C(=O)NC(Cc1c[nH]c2ccccc12)C(=O)O (stereo not given in full),inactive
5,N=C(N)SCCc1ccc(CCSC(=N)N)cc1,inactive
6,NC(=S)c1ccc[n+]([C@@H]2O[C@@H](COP(=O)([O-])OP(=O)(O)OC[C@H]3O[C@@H](n4cnc5c(N)ncnc54)[C@H](OP(=O)(O)O)[C@@H]3O)C(O)C2O)c1 (stereo not given in full),inactive
7,CNC(=O)[C@H]1O[C@@H](n2cnc3c(NCc4cccc(I)c4)ncnc32)[C@H](O)[C@@H]1O,inactive
8,N#C/C(=C\c1c[nH]c2ccccc12)C(=O)c1ccc(O)c(O)c1,inactive
9,CCc1c(C(=O)NCCc2ccc(N3CCCCC3)cc2)[nH]c2ccc(Cl)cc12,inactive
10,N#C/C(=C\c1ccc(O)c(O)c1)C(=O)c1ccc(O)c(O)c1,inactive
11,NCC1OC(O[C@H]2[C@H](O)[C@@H](OC3C(O)C(N)CC(N)C3OC3OC(CO)C(O)C(O)C3N)O[C@@H]2CO)C(N)C(O)C1O (stereo not given in full),inactive
12,CN(C)c1ccc(/C=C2\C(=O)Nc3ccccc32)cc1,4.14 µM (active)
13,CC(=O)/C=C1\C(=O)N(C)c2ccccc21,9.27 µM (active)
14,CN1CCc2cc(O)c(O)cc2C(c2ccccc2)C1 (stereo not given),inactive
15,NCCNC(=O)c1ncsc1-c1cccc(F)c1,inactive
16,C[N+](C)(C)CCOP(=O)(O)OP(=O)([O-])OC[C@H]1O[C@@H](n2ccc(N)nc2=O)[C@H](O)[C@@H]1O,inactive
17,CCCn1c(=O)c2[nH]c(-c3ccc(OCC(=O)NCCN)cc3)nc2n(CCC)c1=O,inactive
18,CC(C)(C)c1ccc(S(=O)(=O)/C=C/C#N)cc1,6.56 µM (active)
19,NC(CCCP(=O)(O)O)C(=O)O (stereo not given),inactive
20,O=C1NC(=O)/C(=C/c2ccc3nccnc3c2)S1,inactive
